# Experimental data taken from PubChem BioAssay (Tox21).
# Several values for one entry are separate records, joined by “and”; a condition that tells them apart may be missing. Equal values may be shown once. Results filed as inconclusive are left out. A call without a number means that no potency is given here. More than one record can exist for a structure, and the calls need not agree. Activity calls are given as the source filed them. Unless noted, calls come from the whole dose curve; as a rule, active = well fitted curve in the direction sought with a large enough effect in the repeat runs; inconclusive = weak or mixed curves; inactive = no such curve, though single readings can be large; an effect the other way counts as inactive or inconclusive.
# Tests used:
# [1] = A CellTox Green Cytotoxicity Assay to monitor cytotoxicity in HepG2 cells - 8 hour (AID 1224890); note: nearly all actives have a fitted effect of over 45% in size; note: potency is the fitted concentration of half-maximal effect
# Outline: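 Cytotoxicity was tracked as dead-cell DNA fluorescence in HepG2 cells treated with test compounds at 37 C; each time-point value comes from one kinetic series spanning 0, 8, 16, 24, 32 and 40 h.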
# [2] = qHTS assay to identify small molecule antagonists of the estrogen receptor alpha (ER-alpha) signaling pathway using the BG1 cell line in the presence of 0.1 nM 17-beta-estradiol - cell viability counter screen (AID 1259241); note: nearly all actives have a fitted effect of over 40% in size; note: potency is the fitted concentration of half-maximal effect
# Outline: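 Cells were plated and left 24 hr, compounds in DMSO were pinned in, 17beta-estradiol was added to 0.1 nM final, and after 22 hr CellTiter-Fluor reagent was added for 30 min before fluorescence was read.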
# [3] = qHTS assay to identify small molecule antagonists of the androgen receptor (AR) signaling pathway using the MDA cell line in the presence of 0.5 nM R1881 - cell viability counter screen (AID 1259242); note: nearly all actives have a fitted effect of over 45% in size
# Outline: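 Cells seeded at 3,000/well and allowed 5 hr at 37C, 0% CO2 before compound transfer and R1881 (0.5 nM final) addition; 16 hr later, live-cell protease fluorescence indicated cytotoxicity.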
# [4] = qHTS assay to identify small molecule HDAC inhibitors (AID 1259364); note: potency is the fitted concentration of half-maximal effect;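 note: wild-type HCT-116 cells with endogenous class I/II HDAC activity; nearly all actives have a fitted effect of over 45% in size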
# Outline: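 HCT-116 wt cells, 1,500/well, overnight attach. Compounds (DMSO) 2 h, 37 °C. HDAC-Glo I/II, 30 min RT. Luminescence.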
# [5] = qHTS assay to identify small molecule HDAC inhibitors - cell viability counter screen (AID 1259365); note: series mostly up to about 92 µM; nearly all actives have a fitted effect of over 50% in size
# Outline: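 Counter screen in wild-type HCT-116 cells: compounds dissolved in DMSO are pin-transferred onto overnight-plated cells and left 2hr at 37C. ATP-based CellTiter-Glo luminescence then measures viable cells.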
# [6] = qHTS assay to identify small molecule agonists of the sonic hedgehog signaling (Shh) pathway - cell viability counter screen (AID 1259366); note: nearly all actives have a fitted effect of over 50% in size; note: potency is the fitted concentration of half-maximal effect
# Outline: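 Cells are plated at 2,000 per well and left 4hr at 37C, 5% CO2 before compound addition. After 23hr of treatment, CellTiter-Fluor reagent is added for 1hr at 37C and fluorescence is measured.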
# [7] = qHTS assay to identify small molecule agonists of the sonic hedgehog signaling (Shh) pathway (AID 1259368; calls by dose curve;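 note: NIH/3T3-derived 3T3Gli1-Luc cells carrying a stable Gli1-driven firefly luciferase reporter; series mostly up to about 92 µM; nearly all actives have a fitted effect of over 15% in size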)
# Outline: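 Following a 24 hr incubation with DMSO-dissolved compounds at 37 C, 5% CO2, Gli1-Luc NIH/3T3-derived cells received luciferase reagent for 30 min at room temperature prior to luminescence measurement.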
# [8] = qHTS assay to identify small molecule antagonists of the sonic hedgehog signaling (Shh) pathway (AID 1259369; calls by dose curve; note: nearly all actives have a fitted effect of over 45% in size; note: potency is the fitted concentration of half-maximal effect)
# Outline: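 Read-out is luminescence from a firefly luciferase gene controlled by the Gli1 response element, in 3T3Gli1-Luc cells pre-incubated 4hr then exposed to compounds and conditioned medium for 24hr.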
# [9] = qHTS assay to identify small molecule agonists of the androgen receptor (AR) signaling pathway in the presence of an antagonist - cell viability counter screen (AID 1259379); note: nearly all actives have a fitted effect of over 25% in size; note: potency is the fitted concentration of half-maximal effect
# Outline: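 Each compound was tested at 15 concentrations on MDA-kb2 cells in the presence of 3.0uM nilutamide. Viability was measured by CellTiter-Fluor fluorescence after a 16 hr incubation at 37C in a CO2-free atmosphere.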
# [10] = qHTS assay to identify small molecule agonists of the estrogen receptor beta (ER-beta) signaling pathway - cell viability counter screen (AID 1259380); note: nearly all actives have a fitted effect of over 30% in size; note: potency is the fitted concentration of half-maximal effect
# Outline: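 Compounds dissolved in DMSO were pin-transferred onto ER-beta-UAS-bla HEK293T cells that had settled 6 hr, and exposure ran 16 hr at 37C. Following the reporter read, CellTiter-Glo luminescence after 30 min at room temperature indicated cytotoxicity.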
# [11] = qHTS assay to identify small molecule antagonists of the estrogen receptor beta (ER-beta) signaling pathway - cell viability counter screen (AID 1259382); note: nearly all actives have a fitted effect of over 55% in size; note: potency is the fitted concentration of half-maximal effect
# Outline: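 CellTiter-Glo ATP luminescence measured after the LiveBLAzer read in the same wells; ER-beta-UAS-bla HEK293T cells, 16 hr compound treatment with 1nM 17-beta-estradiol agonist at 37C, 5% CO2.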
# [12] = qHTS assay to identify small molecule agonists or antagonists of the thyroid stimulating hormone receptor (TSHR) signaling pathway - wild type cell line counter screen (AID 1259384; calls by dose curve)
# Outline: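 Wild-type Hek293 cells, 800/well, 18 h at 37C, then compound with Ro20-1724 for 30 min RT. cAMP by HTRF (cAMP-d2/anti-cAMP cryptate), 1 h RT, fluorescence read. 15 concentrations, triplicates.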
# [13] = biological target: Estrogen receptor beta (Homo sapiens) (UniProt Q92731); assay: qHTS assay to identify small molecule agonists of the estrogen receptor beta (ER-beta) signaling pathway (AID 1259377; active = well fitted activation curve with a large enough effect in the signal ratio in the repeat runs, not every such curve was filed as active; the % refers to the signal ratio)
# Outline: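 Agonist mode cell assay in GripTite HEK293T cells expressing an ER-beta fusion that drives beta-lactamase from an Upstream Activator Sequence; 16 hr compound exposure at 37C, then 2 h LiveBLAzer B/G FRET substrate at room temperature, fluorescence read-out.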
# [14] = biological target: Estrogen receptor beta (Homo sapiens) (UniProt Q92731); assay: qHTS assay to identify small molecule antagonists of the estrogen receptor beta (ER-beta) signaling pathway (AID 1259378; active = well fitted inhibition curve with a large enough effect in the signal ratio in the repeat runs, not every such curve was filed as active; the % refers to the signal ratio; note: potency is the fitted concentration of half-maximal effect)
# Outline: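 ER-beta-UAS-bla HEK293T cells in 2% charcoal-stripped FBS medium treated with compound plus 1nM final 17-beta-estradiol for 16 hr at 37C. Beta-lactamase reporter read by FRET substrate fluorescence after 2 hours at room temperature.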
# [15] = qHTS assay to identify small molecule phospholipidosis (PLD) inducers (AID 1259344; active = well fitted curve in the direction sought with a large enough effect; an effect the other way counts as inactive or inconclusive)
# Outline: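 Image-based: LipidTOX Red pit count/intensity per well and per cell; HepG2, 24 h compound at 37 C, PFA fixation, Hoechst counterstain.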
# [16] = biological target: Estrogen receptor (Homo sapiens) (UniProt P03372); assay: qHTS assay to identify small molecule antagonists of the estrogen receptor alpha (ER-alpha) signaling pathway using the BG1 cell line in the presence of 0.1 nM 17-beta-estradiol (AID 1259244); note: nearly all actives have a fitted effect of over 50% in size
# Outline: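 Luciferase signal from VM7Luc4E2 ERE-reporter cells, co-dosed with test compound and 0.1 nM final 17beta-estradiol for 22 h, read with ONE-Glo.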
# [17] = qHTS assay to identify small molecule antagonists of the sonic hedgehog signaling (Shh) pathway - cell viability counter screen (AID 1259367); note: nearly all actives have a fitted effect of over 55% in size
# Outline: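 Tox21 library chemicals were tested on a Gli1-Luc NIH/3T3 clone (2,000 cells/well) stimulated by conditioned medium; viability was quantified as fluorescence from CellTiter-Fluor reagent added at 23 hr.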
# [18] = biological target: Estrogen receptor (Homo sapiens) (UniProt P03372); assay: qHTS assay to identify small molecule agonists of the estrogen receptor alpha (ER-alpha) signaling pathway in the presence of an antagonist (AID 1259383; calls by dose curve; note: top concentration of the series differs between compounds; nearly all actives have a fitted effect of over 15% in size)
# Outline: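 Luminescent ERE-luciferase reporter, VM7Luc4E2 cells (endogenous ER-alpha); 10.0nM ICI-182,780 final; 15-point compound titration; 22hr at 37C; ONE-Glo, 30min RT.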
# [19] = biological target: Androgen receptor (Homo sapiens) (UniProt P10275); assay: qHTS assay to identify small molecule agonists of the androgen receptor (AR) signaling pathway in the presence of an antagonist (AID 1259381; calls by dose curve; note: nearly all actives have a fitted effect of over 15% in size)
# Outline: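 Plated MDA-kb2 cells (3,000/well) were pre-incubated 5hr, given nilutamide (3.0uM final) or buffer, then dosed with compounds in DMSO at 15 concentrations. Luciferase activity was quantified by luminescence after 16hr at 37C.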
# Chain of Estrogen receptor beta (Homo sapiens) (Q92731 whole entry, looked up, the tested form may be a part): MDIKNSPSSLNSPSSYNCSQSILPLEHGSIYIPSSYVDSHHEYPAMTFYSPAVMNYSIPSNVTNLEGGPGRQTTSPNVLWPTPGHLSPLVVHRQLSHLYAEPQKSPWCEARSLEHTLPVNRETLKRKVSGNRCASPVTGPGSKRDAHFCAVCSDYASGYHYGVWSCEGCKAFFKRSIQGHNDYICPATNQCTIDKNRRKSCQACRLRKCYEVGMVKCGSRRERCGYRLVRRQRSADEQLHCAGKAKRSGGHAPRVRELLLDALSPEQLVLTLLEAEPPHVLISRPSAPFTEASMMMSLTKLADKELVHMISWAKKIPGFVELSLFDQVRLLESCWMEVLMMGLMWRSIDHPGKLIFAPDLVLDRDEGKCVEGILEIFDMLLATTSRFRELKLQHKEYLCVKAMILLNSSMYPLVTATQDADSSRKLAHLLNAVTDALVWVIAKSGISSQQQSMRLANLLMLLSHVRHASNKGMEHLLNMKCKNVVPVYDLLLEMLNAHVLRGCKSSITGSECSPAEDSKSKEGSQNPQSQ
# Chain of Estrogen receptor (Homo sapiens) (P03372 whole entry, looked up): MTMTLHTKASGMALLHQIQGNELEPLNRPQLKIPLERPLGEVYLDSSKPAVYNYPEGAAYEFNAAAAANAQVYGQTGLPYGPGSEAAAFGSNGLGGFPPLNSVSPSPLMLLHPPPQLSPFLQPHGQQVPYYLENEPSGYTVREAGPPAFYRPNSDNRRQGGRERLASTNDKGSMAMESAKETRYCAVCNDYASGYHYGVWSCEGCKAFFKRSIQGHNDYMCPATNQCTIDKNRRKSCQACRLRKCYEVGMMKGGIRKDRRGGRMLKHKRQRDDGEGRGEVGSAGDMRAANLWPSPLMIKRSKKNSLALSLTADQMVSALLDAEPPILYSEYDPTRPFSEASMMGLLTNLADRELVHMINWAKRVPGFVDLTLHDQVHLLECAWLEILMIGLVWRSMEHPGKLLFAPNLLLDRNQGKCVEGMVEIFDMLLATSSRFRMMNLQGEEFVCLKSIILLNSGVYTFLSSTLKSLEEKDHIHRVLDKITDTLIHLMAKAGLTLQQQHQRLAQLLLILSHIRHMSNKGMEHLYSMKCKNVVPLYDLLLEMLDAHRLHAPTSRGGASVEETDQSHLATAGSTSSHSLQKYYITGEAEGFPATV
# Chain of Androgen receptor (Homo sapiens) (P10275 whole entry, looked up): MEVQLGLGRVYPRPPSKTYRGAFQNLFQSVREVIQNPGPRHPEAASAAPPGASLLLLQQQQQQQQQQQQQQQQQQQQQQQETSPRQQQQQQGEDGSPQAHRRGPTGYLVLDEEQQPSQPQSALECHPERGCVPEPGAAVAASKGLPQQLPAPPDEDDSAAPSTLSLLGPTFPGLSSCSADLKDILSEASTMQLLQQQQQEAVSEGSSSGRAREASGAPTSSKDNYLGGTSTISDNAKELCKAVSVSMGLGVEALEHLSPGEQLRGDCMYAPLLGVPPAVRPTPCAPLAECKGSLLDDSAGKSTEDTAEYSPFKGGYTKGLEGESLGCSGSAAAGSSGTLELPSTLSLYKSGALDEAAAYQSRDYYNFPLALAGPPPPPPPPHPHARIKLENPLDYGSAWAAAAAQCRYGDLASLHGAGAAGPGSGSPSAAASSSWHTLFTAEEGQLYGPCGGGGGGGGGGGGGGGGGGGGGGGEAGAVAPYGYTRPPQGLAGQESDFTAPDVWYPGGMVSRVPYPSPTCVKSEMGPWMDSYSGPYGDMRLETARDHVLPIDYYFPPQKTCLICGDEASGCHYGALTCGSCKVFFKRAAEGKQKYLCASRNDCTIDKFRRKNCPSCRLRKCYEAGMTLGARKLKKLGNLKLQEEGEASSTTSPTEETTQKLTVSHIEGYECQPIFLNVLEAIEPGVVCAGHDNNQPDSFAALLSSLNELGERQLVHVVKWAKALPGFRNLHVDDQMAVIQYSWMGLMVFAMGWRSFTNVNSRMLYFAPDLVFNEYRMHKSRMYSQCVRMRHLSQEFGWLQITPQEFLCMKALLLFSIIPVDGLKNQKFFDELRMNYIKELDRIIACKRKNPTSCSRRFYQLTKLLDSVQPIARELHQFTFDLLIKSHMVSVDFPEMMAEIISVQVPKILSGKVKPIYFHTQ
SMILES,Potency [1],Potency [2],Potency [3],Potency [4],outcome [5],Potency [6],outcome [7],Potency [8],Potency [9],Potency [10],Potency [11],outcome [12],Potency [13],Potency [14],outcome [15],Potency [16],Potency [17],Potency [18],Potency [19]
CC(C)(N=C=O)c1cccc(C(C)(C)N=C=O)c1,inactive,inactive,inactive,inactive,inactive,inactive,inactive,inactive,inactive,68 µM (active) and inactive,inactive,inactive,,,,,,,
Cc1cc(Cc2ccc(N)c(C)c2)ccc1N,inactive,inactive,inactive,inactive,inactive,inactive,inactive,inactive,,,inactive,,inactive,inactive,,,,,
CC(C)NCC(O)COc1cccc2ccccc12 (configuration not stated),inactive,inactive,inactive,inactive,inactive,inactive,inactive,24.3 µM (active),,55 µM (active) and 54.5 µM (active),27.6 µM (active),,inactive,,,,,,
CNC[C@H](O)[C@@H](O)[C@H](O)[C@H](O)CO,inactive,inactive,inactive,inactive,inactive,inactive,inactive,inactive,inactive,inactive,inactive,inactive,inactive,inactive,inactive,,,,
Oc1ccc2ccccc2c1N=Nc1ccccc1,inactive,30.6 µM (active),,21.7 µM (active) and 15.4 µM (active),inactive,34.3 µM (active),inactive,inactive,21.7 µM (active) and 27.3 µM (active),,inactive,inactive,inactive,inactive,,inactive,inactive,inactive,
CS(=O)(=O)Nc1ccc([N+](=O)[O-])cc1Oc1ccccc1,inactive,,inactive,inactive,inactive,,inactive,inactive,26.6 µM (active),inactive,inactive,inactive,inactive,,inactive,,,,
Clc1ccc(Cl)c(Cl)c1Cl,inactive,inactive,inactive,inactive,inactive,inactive,inactive,inactive,inactive,inactive,inactive,inactive,inactive,inactive,,,,,
O=C(Oc1ccccc1)c1ccc(O)cc1,inactive,inactive,inactive,21.8 µM (active) and 21.7 µM (active),inactive,inactive,inactive,inactive,,inactive,inactive,inactive,,48.9 µM (active),,,,,
C=C(C)C(=O)OCC(CC)(COC(=O)C(=C)C)COC(=O)C(=C)C,inactive and 42.9 µM (active),inactive,inactive,inactive,inactive,inactive,inactive,,inactive,inactive,inactive,inactive,,,,,inactive,,
Oc1ccc2ccccc2c1,inactive,inactive,inactive,inactive,inactive,inactive,inactive,5.58 µM (active) and 9.69 µM (active),,inactive,inactive,inactive,,,,,inactive,,inactive
C=C1CC[C@H](O)CC1=C/C=C1\CCC[C@]2(C)[C@@H]([C@H](C)/C=C/[C@H](C)C(C)C)CC[C@@H]12,inactive,inactive,inactive,inactive,inactive,inactive,inactive,4.81 µM (active) and 17.2 µM (active),,24.1 µM (active) and 30.6 µM (active),42.9 µM (active),inactive,inactive,,inactive,,,,
O=S(=O)(O)c1cc(S(=O)(=O)O)c2c(N=Nc3ccccc3)c(O)ccc2c1,inactive,,,inactive,inactive,,inactive,inactive,30.8 µM (active) and 54.5 µM (active),inactive,inactive,inactive,inactive,inactive,,inactive,,inactive,
Cc1ccc(N)c(S(=O)(=O)O)c1,inactive,inactive,inactive,inactive,inactive,inactive,inactive,inactive,,inactive,inactive,inactive,inactive,inactive,,,inactive,,
